Only some compounds are listed: those with a hit (about 12% of all), similar ones and a draw of the others.
BAZ2B inh = inhibitors of human BAZ2B bromodomain; AlphaScreen BAZ2B-H3K14Ac peptide displacement; AID 504333; Q9UIF8; 360,000 compounds, 4.4% hits; Potency, µM (top dose mostly 114 µM), for inactives: top-dose activity change, negative = inhibition, actives largely listed as inhibitors; note: % is set by controls: 0 for no effect and ±100 for the full control effect; nearly all actives have a fitted effect of over 60% in size
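AlphaScreen displacement: compounds (up to 110uM) incubated 30 min at room temperature with a preformed 50 nM BAZ2B/50 nM biotinylated H3K14Ac peptide complex in PBS pH 7.4 with Tween-20. Donor and acceptor beads at 10 ug/mL final added, 20 min light-protected before reading.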
G9a block = G9a (human) methyltransferase inhibition. 350,000 compounds, 8.8% hits. Potency, µM (doses to about 102 µM), for the others: top-dose activity, negative = inhibition, usual class: inhibitors. G9a H3K9 monomethylation, AlphaScreen, 2 h. Q96KQ7; note: % is set by controls: 0 for no effect and ±100 for the full control effect; nearly all actives have a fitted effect of over 75% in size
Target sequence (Q96KQ7 913-1193 limits assumed): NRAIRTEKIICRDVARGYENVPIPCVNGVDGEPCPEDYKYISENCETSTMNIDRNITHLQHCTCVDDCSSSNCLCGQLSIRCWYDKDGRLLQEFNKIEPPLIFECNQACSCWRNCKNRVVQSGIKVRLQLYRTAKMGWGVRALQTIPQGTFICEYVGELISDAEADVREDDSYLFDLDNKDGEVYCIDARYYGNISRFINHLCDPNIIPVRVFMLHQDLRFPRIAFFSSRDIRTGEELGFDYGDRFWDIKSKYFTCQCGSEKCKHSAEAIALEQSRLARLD
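Compounds were preincubated with 20 nM G9a for 15 min, after which biotinylated H3K9 peptide (500 nM) and SAM (20 uM) started a 2 h room-temperature reaction. Monomethylated product was quantified by antibody-based AlphaScreen chemiluminescence.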
Sfp PPTase inh = Sfp phosphopantetheinyl transferase inhibition | Q9F4F7 | Biochemical Sfp PPTase activity, qHTS | Potency, µM, for inactives: largest response in the series, negative = inhibition, usual class: inhibitors | 310,000 compounds, 3.5% hits;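 note: the enzyme is Sfp with the accession as filed and its product quenches rhodamine fluorescence; 0% = enzyme reaction without inhibitor and -100% = no enzyme wells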
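After 15 min at room temperature with compound, 15 nM Sfp received 5 uM rhodamine-CoA plus 12.5 uM BHQ-2-ybbR (50 mM Hepes pH 7.6, 10 mM MgCl2). Rate came from the fluorescence difference over 30 min, ex 525/em 598 nm.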
JMJD2A Tudor = blocks the human JMJD2A Tudor domain | O75164 | AlphaScreen JMJD2A-Tudor / H3K4me3 peptide binding | Potency, µM (doses to about 114 µM), for the others: at the top dose activity change, negative = inhibition, most hits filed as inhibitors | 390,000 compounds, 4.4% hits; note: % is set by controls: 0 for no effect and ±100 for the full control effect; nearly all actives have a fitted effect of over 50% in size
HP1b chromo inh = inhibitors of HP1-beta chromodomain binding to methylated histone tails; AlphaScreen HP1-beta / biotin-H3K9me3 peptide binding; Potency, µM (highest dose often 114 µM), for the others: at the top dose activity change, negative = inhibition, most hits filed as inhibitors; 390,000 compounds, 0.56% hits; note: nearly all actives have a fitted effect of over 70% in size
Target sequence (P83916 whole entry, looked up): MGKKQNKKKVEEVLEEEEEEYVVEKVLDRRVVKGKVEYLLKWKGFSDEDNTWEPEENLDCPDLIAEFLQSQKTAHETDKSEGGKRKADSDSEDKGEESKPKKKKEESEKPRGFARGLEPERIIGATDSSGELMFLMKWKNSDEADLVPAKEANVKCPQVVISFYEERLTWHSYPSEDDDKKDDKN
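AlphaScreen: HP1-beta (50 nM) preformed 30 min with biotin-H3(1-18)K9me3 peptide (50 nM) in PBS pH 7.4, 0.01% Tween-20. Compound added for 30 min at RT, then streptavidin donor/nickel chelate acceptor beads (10 ug/mL) for 30 min.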
Active calls of the source: *; ? = inconclusive; . = no result given; ! = not active in a repeat; [ ] = dose if it differs, or a comment. Calls come from the whole dose curve; as a rule, active = well fitted curve in the direction sought with a large enough effect; inconclusive = small, poorly fitted or top-dose-only effect, or another doubt; inactive = no such curve, though single readings can be large; an effect the other way counts as inactive or inconclusive. Potency is the fitted concentration of half-maximal effect.

SMILES | BAZ2B inh | G9a block | Sfp PPTase inh | JMJD2A Tudor | HP1b chromo inh
COc1ccc(-c2noc(N3CCC(C(=O)Nc4cccc(OC)c4)CC3)n2)cc1 | 4% | 43% | 12% | -17% | 19%
Cc1ccc2oc(C(=O)N(C)Cc3ccon3)c(C)c2c1 | 2% | 89% | 4% | 0% | 33%
O=C(NC(=S)NCc1cccnc1)c1ccccc1F | -13% | ? | 4% | -4% | 50%
Cc1ccc(Nc2nc(N)nc(CSc3nnnn3-c3ccccc3)n2)cc1 | ? | 12%[12.7 µM] | -12% | 89µM* | 130%
O=C(CN1C(=O)NC2(CCCCCCC2)C1=O)NCc1ccccc1 | . | . | . | -5% | 32%
Cc1ccc(C(C)C)cc1OCC(=O)NNC(=O)Nc1ccccc1 | 7% | 79µM* | 5% | -11% | 48%
Cc1ccc(CN2CCSc3ccc(C(=O)NCc4ccccn4)cc32)cc1 | ? | 40µM* | 50µM* | ? | -6%
O=C(O)c1ccc(S(=O)(=O)N[C@H](Cc2ccc([N+](=O)[O-])cc2)C(=O)O)cc1 | -37% | -24%[12.7 µM] | 9% | ? | .
O=C(NCc1n[nH]c(=S)n1-c1cccc(Cl)c1)c1ccc(S(=O)(=O)N2CCCC2)cc1 | ? | ? | ? | 89µM* | 19%
CCCN1CNc2c(c(=O)[nH]c(=S)n2CCCc2ccccc2)C1 | . | . | . | -9% | 46%
Cc1cc(OC(C)C(=O)Nc2cccc(-c3nc4ccccc4o3)c2)cc(C)c1Cl (centres undefined) | -34% | -8%[59 µM] | . | -6% | 17%
CCOC(=O)c1c(NC(=O)CSc2nc(-c3ccc(OC)cc3)cc(C(F)(F)F)n2)sc(C)c1C | -9% | 4.5µM* | . | -20% | -19%
O=c1c(O)c(-c2ccc(O)c(O)c2)oc2cc(O)ccc12 | . | . | 40µM*! | -7% | 27%
C(=N\N(c1ccccc1)c1ccccc1)/c1ccccn1 | 1% | -3% | -2% | 8% | 38%
Cc1cccc(/C=N/n2c(C3CCCCC3)n[nH]c2=S)c1 | ? | 2.5µM* | 79µM* | 56µM* | -16%
COc1ccc(CCC(C)Nc2ccccc2F)cc1 (centres undefined) | 62% | 34%[59 µM] | -10% | 72% | 137%
CCS(=O)(=O)Nc1cccc(-c2cn3c(n2)SCC3)c1 | -37% | -16% | 1% | -6% | 12%[57 µM]
COc1ccc(-c2cc(-c3n[nH]c(=S)n3-c3cccc4ccccc34)[nH]n2)cc1 | ? | 35µM* | 1% | ? | ?
O=C(Nc1ccc(Cl)c(S(=O)(=O)N2CCCC2)c1)c1nn(CCO)c(=O)c2ccccc12 | -29% | 50µM* | . | -33% | 1%
CCC1(CC)SCCNC1=O | . | . | . | -5% | 37%
CCn1ccnc1CN(C)Cc1cn(-c2ccc(C)cc2)nc1-c1cccc(C)c1 | 40µM* | 32µM* | ? | ? | ?
CCCCNC(=O)CCC(=O)Nc1ccc2nc(N3CCN(C)CC3)cc(C)c2c1 | -20% | -9%[59 µM] | 3% | -20% | 12%[57 µM]
Cc1ccccc1-n1c(SCC(=O)c2c(N)n(C3CC3)c(=O)[nH]c2=O)nnc1N1CCOCC1 | -2% | 10µM* | . | -11% | 21%
CC[C@H](C)[C@H](NC(=O)[C@H](C)NC(=O)[C@H](CC(N)=O)NC(=O)[C@H](CCCCN)NC(=O)[C@H](Cc1ccccc1)NC(=O)[C@H](CC(C)C)NC(=O)[C@@H](NC(=O)[C@@H](NC(=O)[C@H](CC(C)C)NC(=O)[C@@H]1CCCN1C(=O)[C@@H](NC(=O)[C@H](CCC(N)=O)NC(=O)[C@H](CO)NC(=O)[C@H](CCCCN)NC(=O)[C@H](CCC(=O)O)NC(=O)[C@H](CO)NC(=O)[C@@H](NC(=O)[C@H](CCSC)NC(=O)[C@H](Cc1ccccc1)NC(=O)CNC(=O)CNC(=O)[C@@H](N)Cc1ccc(O)cc1)[C@@H](C)O)[C@@H](C)O)C(C)C)[C@@H](C)O)C(=O)N[C@H](C(=O)N[C@@H](CCCCN)C(=O)N[C@@H](CC(N)=O)C(=O)N[C@@H](C)C(=O)N[C@@H](Cc1ccc(O)cc1)C(=O)N[C@@H](CCCCN)C(=O)N[C@@H](CCCCN)C(=O)NCC(=O)N[C@@H](CCC(=O)O)C(=O)O)[C@@H](C)CC | . | 21%[59 µM] | 1% | . | .
O=C(Nc1cccc(Cl)c1)Nc1ccccc1OCc1cc(=O)n2ccccc2n1 | 3% | 2%[59 µM] | . | -15% | 12%[57 µM]
SMILES | BAZ2B inh | G9a block | Sfp PPTase inh | JMJD2A Tudor | HP1b chromo inh
Cc1c(S(=O)(=O)Nc2cccc3ccccc23)c(=O)n(C)c(=O)n1C | 5% | -6% | . | -21% | 11%
CCCCNC(=S)N=Nc1c(O)n(Cc2ccccc2)c2ccccc12 | ? | 32µM* | ? | ? | ?
C/C(=N\NC(=S)Nc1ccccc1C)c1ccc(O)cc1 | ? | 35µM* | 25µM* | ? | ?
CCOC1=C/C(=C/c2c(N)n3nc(-c4ccccc4)sc3nc2=O)C=CC1=O | 40µM* | 40µM* | -22% | -32% | 1%
COC(=O)N/N=C(\C)c1ccco1 | -35% | -4% | 18% | 2%[11.4 µM] | 21%
COc1ccc2nc(N3CCN(C(=O)CS(=O)(=O)c4ccc(C)cc4)CC3)sc2c1 | -14% | -6%[59 µM] | . | -17% | 3%
CC(C)c1ccc(OCc2ccc(C(=O)N3CCCC3)o2)cc1 | -25% | 5% | -16% | -6% | -10%
COc1ccc(/C=N/N(Cc2ccccc2)c2ccccc2)cc1O | 28µM* | 28µM* | 18% | 10µM* | 40µM*
CN(C)c1ccc(CNC(=O)CCCN2C(=O)CCn3nc(-c4cn(C)c5ccccc45)cc32)cc1 | -4% | 13%[59 µM] | . | -27% | 9%[57 µM]
CC(C)CSC1=NSC2=NC(=O)/C(=C\c3cccs3)C(=N)N12 | ? | 45µM* | 23% | ? | -4%
O=C(c1ccc2[nH]c3c(c2c1)CCCC3)N1CCN(c2ccc(F)cc2)CC1 | 40µM* | ? | -5% | 32µM* | ?
CC(C)C[C@@H](CNCC(=O)[C@H](Cc1c[nH]c2ccccc12)NC(=O)c1[nH]cnc1C(=O)N[C@H](CN)CC(C)C)NC(=O)c1nc[nH]c1C(=O)N[C@@H](CC(=O)O)C(=O)O | . | . | . | 40µM* | ?
CCCC1=NN2C(=N)/C(=C\c3ccc(SCc4ccco4)o3)C(=O)N=C2S1 | 45µM* | 8.9µM* | 56µM* | 50µM* | ?
O=S(=O)(NCC(c1ccco1)N1CCc2ccccc2C1)c1ccc(Br)cc1 (centres undefined) | -8% | ? | . | -4% | 25%
CCCOc1ccc(/C(O)=C2/C(=O)C(=O)N(CCCN3CCOCC3)C2c2ccncc2)cc1 (centres undefined) | ? | 14µM* | ? | . | .
Cc1cc(=O)oc2c(CN3CC(C)OC(C)C3)c(O)c(Cl)cc12 (centres undefined) | ? | ? | -15% | 79µM* | ?
Cn1c2ccccc2c2nnc(SCCN3CCOCC3)nc21 | -1% | 50µM* | -13% | -12% | 63%
CCOC(=O)c1oc2c(c1C)-c1nn(Cc3cccc(Cl)c3)cc1CC2 | 3% | 29%[59 µM] | . | 1% | 68%
O=C(/C=C\c1ccccc1)c1ccccc1O | . | . | 14% | . | .
COC(=O)c1ccc(-n2nnc(-c3nc(-c4ccccc4Cl)no3)c2C)cc1 | -2% | 10%[59 µM] | . | 2% | 41%
Cc1ccc(NC(=O)N2CC3CCCN3c3ccccc32)cc1Cl (centres undefined) | 28µM* | 8.9µM* | . | 40µM* | ?
Cc1sc2nc(CC(=O)NN)[nH]c(=O)c2c1C | 0% | 40µM* | ? | -10% | -9%
CN1CCN(C(=O)CCCN2C(=O)/C(=C/c3cccc(Br)c3)SC2=S)CC1 | 45µM* | 40µM* | -20% | 35µM* | 40µM*
COC(=O)c1cc2sccc2n1Cc1ccc(C)cc1 | 82% | 44% | -4% | 88% | 97%
Cc1cc(NC(=O)/C=C/c2ccccc2Cl)no1 | 5% | -11%[59 µM] | 13% | -22% | 16%

From PubChem BioAssay
